Screening results from PubChem BioAssay.
In the library only some 4% were active in any assay of this set; here they are far more common.
RecA splice inh: Mtb RecA intein splicing inhibition; P9WHJ3; cell-free RecA intein splicing, fluorescence; inhibition, % (concentration not given with the values); 290,000 compounds, 0.75% hits; AID 2221; in the data active = inhibition above about 30%;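 also: 0% = vehicle wells and 100% = reference inhibitor control wells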
Mtb UGM inh: blocks M. tuberculosis UGM enzyme; AID 504406; P9WIQ1; 320,000 compounds, 0.06% hits; purified UGM, fluorescence polarization probe displacement; inhibition, % at 10 µM; in the data active = inhibition above about 10%, passing the limit was not always enough
GDH-TPI counter-1: counter-screen for M. tuberculosis FBA inhibitors: GDH-TPI coupled enzymes | GDH-TPI coupled enzyme counterscreen, NADH absorbance | inhibition, % at 4.8 µM | 360,000 compounds, 1.2% hits; in the data active = inhibition above about 30%;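 also: 0% = DMSO wells and 100% = wells lacking the enzyme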
Mtb betalactam: beta-lactam sensitization of Mtb H37Rv; M. tuberculosis H37Rv growth with meropenem, percent inhibition; inhibition, % at 25 µM; AID 434955; 330,000 compounds, 0.27% hits;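 also: growth measured after seven days incubation then overnight dye step; 0% = bacteria only wells and 100% = bacteria with antibiotic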
FBA Mtb inh: inhibits M. tuberculosis FBA enzyme; P9WQA3; purified M. tuberculosis FBA, fluorescence read-out; inhibition, % at 1 µM; 360,000 compounds, 2.3% hits; AID 588726; in the data active = inhibition above about 27%;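 also: 0% = vehicle and 100% = reference inhibitor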
Rv3671c protease: inhibitors of M. tuberculosis serine protease Rv3671c. inhibition, % at 5.96 µM. P9WHR9. AID 2606. 320,000 compounds, 0.048% hits; in the data active = inhibition above about 38%;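 also: extracellular domain of Rv3671c used as enzyme; 0% = enzyme with DMSO and 100% = no enzyme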
Target sequence (P9WHR9 whole entry, looked up, the tested form may be a part): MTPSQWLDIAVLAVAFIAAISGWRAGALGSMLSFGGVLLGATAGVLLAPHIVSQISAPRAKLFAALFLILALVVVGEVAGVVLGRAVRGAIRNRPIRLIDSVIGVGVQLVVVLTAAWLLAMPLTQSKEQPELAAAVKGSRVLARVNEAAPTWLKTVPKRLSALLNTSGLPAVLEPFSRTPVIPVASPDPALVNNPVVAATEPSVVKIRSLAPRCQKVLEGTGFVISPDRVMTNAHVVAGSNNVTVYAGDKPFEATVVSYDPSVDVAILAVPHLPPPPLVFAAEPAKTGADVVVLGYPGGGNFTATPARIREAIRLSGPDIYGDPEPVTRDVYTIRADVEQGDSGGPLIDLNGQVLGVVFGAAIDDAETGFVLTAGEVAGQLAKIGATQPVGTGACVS
Mtb FBA confirm: confirmation of M. tuberculosis fructose-bisphosphate aldolase inhibitors; AID 651616; 5,600 compounds, 78% hits; inhibition, % at 1 µM; purified M. tuberculosis FBA, fluorescence read-out; shares compounds with FBA Mtb inh; in the data active = inhibition above about 27%;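 also: 0% = vehicle wells and 100% = reference inhibitor wells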
GDH-TPI counter-2: GDH-TPI inhibition counter-screen for FBA inhibitors; GDH-TPI coupled enzyme counterscreen, fluorescence; 5,600 compounds, 81% hits; AID 652141; shares compounds with FBA Mtb inh; inhibition, % at 1 µM; in the data active = inhibition above about 10%
GDH-TPI dose: GDH-TPI dose response counter-screen for Mtb FBA | IC50, µM | shares compounds with FBA Mtb inh | GDH-TPI coupled enzyme assay, fluorescence, artifact counterscreen | 170 compounds, 79% hits
Starred values were filed as active, the others as inactive; / = not tested or not shown; + = active, no number. Unless noted, no rule for the calls is given here.

SMILES	RecA splice inh	Mtb UGM inh	GDH-TPI counter-1	Mtb betalactam	FBA Mtb inh	Rv3671c protease	Mtb FBA confirm	GDH-TPI counter-2	others
CCOC(=O)CSc1nc(C)c2cc(OC)ccc2n1	-1	-1	7	59	49*	-3	64*	36*
CCCCn1c(N)c(N(CC(C)C)C(=O)CCCn2c(=O)oc3ccccc32)c(=O)[nH]c1=O	0	0	1	-11	5	1	/	/
C=CCNc1cnn(-c2ccc(C)cc2)c(=O)c1Sc1ccc(C)cc1	3	4	3	2	41*	-5	56*	47*
CC(C)Cc1nc(N2CCN(C(=O)C(C)C)CC2)c(C#N)c2c1CCC2	11	-3	7	7	33*	-2	59*	41*
CC1=C(C(=O)N2CCOCC2)CC(CC(=O)NC2CCCC2)C(=O)N1Cc1ccccc1 (centres undefined)	/	/	8	/	3	/	/	/
CC(CN1CCCCC1)NC(=O)c1cccs1 (centres undefined)	-3	0	7	-5	-1	0	/	/
Cn1c2ccccc2c(=O)c2ccc(Cl)cc21	/	/	6	/	106*	/	64*	44*
COc1ccccc1C(=O)NC(=O)CSc1nnc(N)s1	/	2	6	0	-2	-8	/	/
CCN1CCSc2ccc(C(=O)NCc3cccc(F)c3)cc21	-10	-1	4	-11	49*	6	+	162*
Cc1cc(N/N=C/c2ccc(F)cc2)nc(-n2nc(C)cc2C)n1	/	0	11	92	17	-1	/	/
O=c1c2ccccc2nc(-c2ccccc2)n1-c1ccccc1O	-1	-1	2	3	2	-3	/	/
COc1ccc(OC)c(C=NNC(=O)NN=Cc2cc(OC)ccc2OC)c1	/	/	27	/	11	/	/	/
COc1ccc(OC)c(/C=N/NC(=O)CC(=O)NC2CCCCC2)c1	-4	0	2	-5	105*	6	152*	122*
Cc1c(N=Nc2ccc(O)cc2)c(=O)n(-c2ccccc2)n1C	-2	0	23	4	-12	-11	/	/
O=C(Nc1nccs1)c1ccccc1Br	2	-3	9	-7	1	-8	/	/
CC1CCC2(CC1)NC(=O)N(CC(=O)Nc1cccc(S(=O)(=O)N3CCCC3)c1)C2=O (centres undefined)	/	-5	-5	1	-2	1	/	/
COCCCNc1ncnc2c1sc1nc(-c3ccco3)c3c(c12)CC(C)(C)OC3	2	0	39*	18	39*	7	98*	94*
O=c1[nH]c(=S)[nH]c2nc(-c3cccs3)cc(C(F)(F)F)c12	1	-3	17	-9	32*	-1	94*	76*
Cc1ccc(OCCC(=O)Nc2cc(S(=O)(=O)N3CCOCC3)ccc2N2CCCC2)cc1	/	/	14	/	1	/	/	/
CC(Oc1ccc2c3c(c(=O)oc2c1)CCCC3)C(=O)NCc1ccccn1 (centres undefined)	-1	1	12	44	79*	-3	31*	16*
COc1cccc2sc3cc(NCc4ccc5c(c4)OCO5)ccc3c(=O)c12	/	0	39*	86	53*	-10	23	19*
CCOC(=O)N1CCN(CC(O)COC2CC(C)CCC2C(C)C)CC1 (centres undefined)	-1	-2	2	-5	34*	3	13	-7	GDH-TPI dose=>10
COc1ccc(-c2cc(C(=O)NCCN3CCOCC3)c3cc(C(C)C)ccc3n2)cc1	1	0	13	80	42*	-10	160*	153*
CC1(C(=O)NCc2cccc(Cl)c2)Cc2c(-c3ccc4c(c3)OCO4)ccnc2O1 (centres undefined)	/	/	10	/	30*	/	19	21*
O=C(COC(=O)c1ccccc1Cl)NCc1cccs1	/	/	-8	/	3	/	/	/
SMILES	RecA splice inh	Mtb UGM inh	GDH-TPI counter-1	Mtb betalactam	FBA Mtb inh	Rv3671c protease	Mtb FBA confirm	GDH-TPI counter-2	others
CC(C)CN1C(=O)N(c2ccc(Cl)cc2)C(C)(O)CC1(C)C (centres undefined)	0	-1	6	3	0	-1	/	/
Cc1ccc2nc(C3CCCCC3)c(Cc3cccc(F)c3)n2c1	/	/	/	/	14	/	/	/
Cc1nc(NS(=O)(=O)c2ccccc2)sc1C(=O)NNS(=O)(=O)c1ccccc1	-2	-2	4	19	2	6	/	/
COc1cccc(CN2CCC2(C)C(=O)Nc2cccc(Oc3ccccc3)c2)c1F (centres undefined)	/	/	5	/	0	/	/	/
CN1CCSc2ccc(C(=O)Nc3ccc(Cl)cc3)cc21	-2	4	13	1	33*	-8	13	3
CC1(Oc2ccc(CC#N)cc2)CCN(Cc2ccc(-n3ccnc3)cc2)C1 (centres undefined)	/	/	13	/	1	/	/	/
COc1ccc(CCNC(=O)c2cc(-c3ccco3)nc3ccccc23)cc1	10	-1	/	-18	/	1	/	/
Cc1ccc(CNC(=O)CN(C(=O)C2(C)CC(=O)N=C3C=CC=CN32)c2ccccc2)cc1 (centres undefined)	-1	2	2	-6	74*	5	-1	-2
Cc1cc(C)nc(Sc2ncnc3sc4c(c23)CCC4)n1	2	-1	5	8	49*	2	2	1
CC[C@H](C)[C@H]1CNC(=S)N1CC1CCN(CC)CC1	/	/	2	/	4	/	/	/
COc1ccc(NS(=O)(=O)c2cn(C)cn2)cc1Cl	-1	-1	-2	1	1	10	/	/
Cc1ccc2nc(N/N=C/c3ccccc3F)nc(-c3ccccc3)c2c1	-1	/	15	32	52*	-33	5	-2
CCc1ccc2[nH]c3nc(C)cc(C)c3c(=O)c2c1	-36	-1	3	11	75*	-9	75*	59*
Cc1ccc(C)n1-c1ccc(C(=O)NN)s1	4	0	21	62	-2	0	/	/
